Test results reported in the supplement of paper PMC4022240.
± gives the standard deviation.

Legend:
Assay in all cases: peptide microarray binding signal (635 nm), min-max normalized on array (fraction of array maximum); higher = stronger binding
[1] = target: T1, HaloTag-ATRX ADD domain (163-292)
T1 chain: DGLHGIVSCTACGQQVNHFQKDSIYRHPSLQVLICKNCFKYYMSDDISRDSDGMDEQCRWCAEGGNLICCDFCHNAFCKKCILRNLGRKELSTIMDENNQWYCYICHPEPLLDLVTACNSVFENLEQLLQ
Summary of the method: (§1)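 Binding signal is the mean intensity of triplicate spots, min-max scaled within each library. Histone 13-mer peptide–cellulose conjugates were spotted in triplicate on nitrocellulose with a Cy3 tracer and blocked overnight at 4°C. Probing lasted 1 h at 4°C, either with biotin-labelled HaloTag reader fusions (10 nM to 1 μM) and streptavidin-Alexa Fluor 647 or with rabbit histone antibodies (1:10,000 to 1:2,000) and anti-rabbit Alexa 647. An Axon GenePix 4000B read signal at 635 nm and misprints at 532 nm.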

[2] = target: HaloTag-ING2 PHD (mouse Ing2 200-280)
Summary of the method: as §1

[3] = target: anti-H3K4me3 antibody ab8580
Summary of the method: as §1

[4] = target: anti-H3K9me3 antibody ab8898
Summary of the method: as §1

[5] = peptide region: H4 16-28, peptide modifications: H4R19cit H4K20me2, binder concentration: 1:2,000 dilution
[6] = peptide region: H4 16-28, peptide modifications: H4R19cit H4K20me2, binder concentration: 1:10,000 dilution
[7] = peptide region: H4 16-28, peptide modifications: H4K20me1, binder concentration: 1:2,000 dilution
[8] = peptide region: H4 8-19, peptide modifications: H4K16ac H4R17me2a, binder concentration: 1:2,000 dilution
[9] = peptide region: H4 16-28, peptide modifications: H4K20me3, binder concentration: 1:2,000 dilution
[10] = peptide region: H4 8-19, peptide modifications: H4K16ac H4R17me1, binder concentration: 1:2,000 dilution
[11] = peptide region: H4 8-19, peptide modifications: H4K16ac, binder concentration: 1:2,000 dilution
[12] = peptide region: H4 8-19, peptide modifications: H4K16ac, binder concentration: 1:10,000 dilution
[13] = peptide region: H4 8-19, peptide modifications: H4K8ac, binder concentration: 1:2,000 dilution
[14] = peptide region: H4 8-19, peptide modifications: H4K8ac, binder concentration: 1:10,000 dilution
[15] = peptide region: H4 8-19, peptide modifications: H4R17me2a, binder concentration: 1:2,000 dilution
[16] = peptide region: H4 8-19, peptide modifications: H4R17me2a, binder concentration: 1:10,000 dilution
[17] = peptide region: H4 16-28, peptide modifications: H4R19me1, binder concentration: 1:2,000 dilution
[18] = peptide region: H4 8-19, peptide modifications: H4R17cit, binder concentration: 1:2,000 dilution
[19] = peptide region: H4 8-19, peptide modifications: H4R17cit, binder concentration: 1:10,000 dilution
[20] = peptide region: H4 16-28, binder concentration: 1:2,000 dilution
[21] = peptide region: H4 16-28, peptide modifications: H4K20me2, binder concentration: 1:2,000 dilution
[22] = peptide region: H4 8-19, peptide modifications: H4R17me2s, binder concentration: 1:2,000 dilution
[23] = peptide region: H4 8-19, peptide modifications: H4R17me2s, binder concentration: 1:10,000 dilution

Binder: KRHRKVLRDNIQG [H4 16-28 K R H Rcit Kme2 V L R D N I Q G]
- peptide microarray binding signal ([1]; peptide region: H4 16-28, peptide modifications: H4R19cit H4K20me2, binder concentration: 50 nM): 0.00351 ± 7.6e-05
- peptide microarray binding signal ([1]; peptide region: H4 16-28, peptide modifications: H4R19cit H4K20me2, binder concentration: 500 nM): 0.007572 ± 7.1e-05
- peptide microarray binding signal ([2]; peptide region: H4 16-28, peptide modifications: H4R19cit H4K20me2, binder concentration: 10 nM): 0.00812 ± 0.00016
- peptide microarray binding signal ([2]; peptide region: H4 16-28, peptide modifications: H4R19cit H4K20me2, binder concentration: 100 nM): 0.0181 ± 0.00075
- peptide microarray binding signal [3, 5]: 0.0008306 ± 7.4e-06
- peptide microarray binding signal [3, 6]: 0.0016
- peptide microarray binding signal [4, 5]: 0.000483 ± 9.2e-06
- peptide microarray binding signal [4, 6]: 0.001211 ± 1.2e-05

Binder: KRHRKVLRDNIQG [H4 16-28 K R H R Kme V L R D N I Q G]
- peptide microarray binding signal ([1]; peptide region: H4 16-28, peptide modifications: H4K20me1, binder concentration: 500 nM): 0.000143
- peptide microarray binding signal ([2]; peptide region: H4 16-28, peptide modifications: H4K20me1, binder concentration: 100 nM): 0.000283
- peptide microarray binding signal [3, 7]: 7.55e-05 ± 8.5e-07
- peptide microarray binding signal [4, 7]: 4.53e-05

Binder: KGLGKGGAKRHRK [H4 8-19 K G L G K G G A Kac Rme2a H R K]
- peptide microarray binding signal ([1]; peptide region: H4 8-19, peptide modifications: H4K16ac H4R17me2a, binder concentration: 500 nM): 0
- peptide microarray binding signal ([2]; peptide region: H4 8-19, peptide modifications: H4K16ac H4R17me2a, binder concentration: 100 nM): 0.000283
- peptide microarray binding signal [3, 8]: 1.89e-05 ± 2.2e-07
- peptide microarray binding signal [4, 8]: 1.51e-05 ± 1.7e-07

Binder: KRHRKVLRDNIQG [H4 16-28 K R H R Kme3 V L R D N I Q G]
- peptide microarray binding signal ([1]; peptide region: H4 16-28, peptide modifications: H4K20me3, binder concentration: 500 nM): 0.000667 ± 3.7e-05
- peptide microarray binding signal ([2]; peptide region: H4 16-28, peptide modifications: H4K20me3, binder concentration: 100 nM): 7.09e-05 ± 1.5e-06
- peptide microarray binding signal [3, 9]: 0.000982 ± 0.00023
- peptide microarray binding signal [4, 9]: 1.51e-05 ± 1.7e-07

Binder: KGLGKGGAKRHRK [H4 8-19 K G L G K G G A Kac Rme H R K]
- peptide microarray binding signal ([1]; peptide region: H4 8-19, peptide modifications: H4K16ac H4R17me1, binder concentration: 500 nM): 0.000143 ± 2.7e-06
- peptide microarray binding signal ([2]; peptide region: H4 8-19, peptide modifications: H4K16ac H4R17me1, binder concentration: 100 nM): 0.000425 ± 4.9e-06
- peptide microarray binding signal [3, 10]: 7.55e-05 ± 8.5e-07
- peptide microarray binding signal [4, 10]: 3.02e-05 ± 3.4e-07

Binder: KGLGKGGAKRHRK [H4 8-19 K G L G K G G A Kac R H R K]
- peptide microarray binding signal ([1]; peptide region: H4 8-19, peptide modifications: H4K16ac, binder concentration: 50 nM): 0.00483 ± 0.00015
- peptide microarray binding signal ([1]; peptide region: H4 8-19, peptide modifications: H4K16ac, binder concentration: 500 nM): 0.0126 ± 0.00055
- peptide microarray binding signal ([2]; peptide region: H4 8-19, peptide modifications: H4K16ac, binder concentration: 10 nM): 0.00388 ± 8.9e-05
- peptide microarray binding signal ([2]; peptide region: H4 8-19, peptide modifications: H4K16ac, binder concentration: 100 nM): 0.0106 ± 0.0026
- peptide microarray binding signal [3, 11]: 0.00238 ± 0.00047
- peptide microarray binding signal [3, 12]: 0.002 ± 4.9e-05
- peptide microarray binding signal [4, 11]: 0.00181 ± 6e-05
- peptide microarray binding signal [4, 12]: 0.00127 ± 3.4e-05

Binder: KGLGKGGAKRHRK [H4 8-19 Kac G L G K G G A K R H R K]
- peptide microarray binding signal ([1]; peptide region: H4 8-19, peptide modifications: H4K8ac, binder concentration: 50 nM): 0.00652 ± 0.00063
- peptide microarray binding signal ([1]; peptide region: H4 8-19, peptide modifications: H4K8ac, binder concentration: 500 nM): 0.0191 ± 0.0048
- peptide microarray binding signal ([2]; peptide region: H4 8-19, peptide modifications: H4K8ac, binder concentration: 10 nM): 0.004 ± 0.00025
- peptide microarray binding signal ([2]; peptide region: H4 8-19, peptide modifications: H4K8ac, binder concentration: 100 nM): 0.0126 ± 0.0039
- peptide microarray binding signal [3, 13]: 0.000849 ± 0.00016
- peptide microarray binding signal [3, 14]: 0.001712 ± 1.6e-05
- peptide microarray binding signal [4, 13]: 0.000876 ± 7e-05
- peptide microarray binding signal [4, 14]: 0.00121 ± 2.4e-05

Binder: KGLGKGGAKRHRK [H4 8-19 K G L G K G G A K Rme2a H R K]
- peptide microarray binding signal ([1]; peptide region: H4 8-19, peptide modifications: H4R17me2a, binder concentration: 50 nM): 0.00395 ± 0.00035
- peptide microarray binding signal ([1]; peptide region: H4 8-19, peptide modifications: H4R17me2a, binder concentration: 500 nM): 0.00957 ± 0.00096
- peptide microarray binding signal ([2]; peptide region: H4 8-19, peptide modifications: H4R17me2a, binder concentration: 10 nM): 0.00358 ± 3.8e-05
- peptide microarray binding signal ([2]; peptide region: H4 8-19, peptide modifications: H4R17me2a, binder concentration: 100 nM): 0.0085 ± 0.00064
- peptide microarray binding signal [3, 15]: 0.00051 ± 1.5e-05
- peptide microarray binding signal [3, 16]: 0.000913 ± 1.6e-05
- peptide microarray binding signal [4, 15]: 0.000483 ± 1.7e-05
- peptide microarray binding signal [4, 16]: 0.00208 ± 0.00045

Binder: KRHRKVLRDNIQG [H4 16-28 K R H Rme K V L R D N I Q G]
- peptide microarray binding signal ([1]; peptide region: H4 16-28, peptide modifications: H4R19me1, binder concentration: 500 nM): 9.52e-05 ± 1e-06
- peptide microarray binding signal ([2]; peptide region: H4 16-28, peptide modifications: H4R19me1, binder concentration: 100 nM): 0.000425 ± 4.9e-06
- peptide microarray binding signal [3, 17]: 0.000113 ± 2.2e-06
- peptide microarray binding signal [4, 17]: 1.51e-05 ± 1.7e-07

Binder: KGLGKGGAKRHRK [H4 8-19 K G L G K G G A K Rcit H R K]
- peptide microarray binding signal ([1]; peptide region: H4 8-19, peptide modifications: H4R17cit, binder concentration: 50 nM): 0.0003448 ± 3.2e-06
- peptide microarray binding signal ([1]; peptide region: H4 8-19, peptide modifications: H4R17cit, binder concentration: 500 nM): 0.000381 ± 4e-06
- peptide microarray binding signal ([2]; peptide region: H4 8-19, peptide modifications: H4R17cit, binder concentration: 10 nM): 0.00191 ± 4e-05
- peptide microarray binding signal ([2]; peptide region: H4 8-19, peptide modifications: H4R17cit, binder concentration: 100 nM): 0.000354 ± 4.1e-06
- peptide microarray binding signal [3, 18]: 7.55e-05 ± 8.5e-07
- peptide microarray binding signal [3, 19]: 0.000685 ± 1.5e-05
- peptide microarray binding signal [4, 18]: 3.02e-05 ± 3.4e-07
- peptide microarray binding signal [4, 19]: 0

Binder: KRHRKVLRDNIQG [H4 16-28 K R H R K V L R D N I Q G]
- peptide microarray binding signal ([1]; peptide region: H4 16-28, binder concentration: 500 nM): 0.000238 ± 2.5e-06
- peptide microarray binding signal ([2]; peptide region: H4 16-28, binder concentration: 100 nM): 0.000354 ± 4.1e-06
- peptide microarray binding signal [3, 20]: 0.000132 ± 1.5e-06
- peptide microarray binding signal [4, 20]: 6.04e-05 ± 2.7e-06

Binder: KRHRKVLRDNIQG [H4 16-28 K R H R Kme2 V L R D N I Q G]
- peptide microarray binding signal ([1]; peptide region: H4 16-28, peptide modifications: H4K20me2, binder concentration: 500 nM): 0
- peptide microarray binding signal ([2]; peptide region: H4 16-28, peptide modifications: H4K20me2, binder concentration: 100 nM): 0.000142 ± 1.7e-06
- peptide microarray binding signal [3, 21]: 5.66e-05 ± 1.1e-06
- peptide microarray binding signal [4, 21]: 1.51e-05 ± 1.7e-07

Binder: KGLGKGGAKRHRK [H4 8-19 K G L G K G G A K Rme2s H R K]
- peptide microarray binding signal ([1]; peptide region: H4 8-19, peptide modifications: H4R17me2s, binder concentration: 50 nM): 0.00464 ± 0.00023
- peptide microarray binding signal ([1]; peptide region: H4 8-19, peptide modifications: H4R17me2s, binder concentration: 500 nM): 0.02 ± 0.00069
- peptide microarray binding signal ([2]; peptide region: H4 8-19, peptide modifications: H4R17me2s, binder concentration: 10 nM): 0.00173 ± 7.2e-05
- peptide microarray binding signal ([2]; peptide region: H4 8-19, peptide modifications: H4R17me2s, binder concentration: 100 nM): 0.00184 ± 0.00024
- peptide microarray binding signal [3, 22]: 0.000132 ± 1.5e-06
- peptide microarray binding signal [3, 23]: 0.000685 ± 7.2e-06
- peptide microarray binding signal [4, 22]: 0.000861 ± 4.5e-05
- peptide microarray binding signal [4, 23]: 0.000807 ± 1.5e-05
